PLK1 PBD block – qHTS for Inhibitors of PLK1-PDB (polo-like kinase 1 - polo-box domain): Primary Screen; Serine/threonine-protein kinase PLK1 (Homo sapiens), P53350; Plk1 PBD binding of FITC phosphopeptide, fluorescence polarization; Potency, µM, without a hit: max response, negative = inhibition, actives largely listed as inhibitors; actives 2.8% (n = 360,000); note: series mostly up to about 57 µM; nearly all actives have a fitted effect of over 65% in size
Target sequence (P53350 whole entry, looked up, the tested form may be a part): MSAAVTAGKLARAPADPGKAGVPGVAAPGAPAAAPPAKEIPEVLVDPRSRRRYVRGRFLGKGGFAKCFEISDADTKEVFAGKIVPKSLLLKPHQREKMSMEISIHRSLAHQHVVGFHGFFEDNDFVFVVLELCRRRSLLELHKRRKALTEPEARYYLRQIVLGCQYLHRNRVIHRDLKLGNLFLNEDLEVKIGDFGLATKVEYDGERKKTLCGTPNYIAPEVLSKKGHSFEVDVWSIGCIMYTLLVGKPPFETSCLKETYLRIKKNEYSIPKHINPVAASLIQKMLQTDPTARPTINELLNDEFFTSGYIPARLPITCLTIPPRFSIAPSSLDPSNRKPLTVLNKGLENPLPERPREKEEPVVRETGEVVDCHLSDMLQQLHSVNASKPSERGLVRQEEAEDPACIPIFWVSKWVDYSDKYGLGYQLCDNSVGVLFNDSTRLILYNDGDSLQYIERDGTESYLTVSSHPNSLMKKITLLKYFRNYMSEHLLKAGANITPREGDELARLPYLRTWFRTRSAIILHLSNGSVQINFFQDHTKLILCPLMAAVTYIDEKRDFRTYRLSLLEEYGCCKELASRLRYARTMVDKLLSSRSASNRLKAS
IDH1 R132H inh – qHTS for Inhibitors of mutant isocitrate dehydrogenase 1 (IDH1): qHTS | Isocitrate dehydrogenase [NADP] cytoplasmic (Homo sapiens), O75874 | IDH1-R132H enzyme, NADPH consumption, diaphorase/resazurin fluorescence | Potency, µM (top dose mostly 76.6 µM), for the others: at the top dose activity change, negative = inhibition, actives largely listed as inhibitors | actives 0.093% (n = 390,000); note: nearly all actives have a fitted effect of over 65% in size
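IDH1-R132H (0.5 ug/mL dispensed) in pH 7.5 Tris buffer was preincubated 30 min with compound, then given a substrate mix of 0.016 mM NADPH and 2 mM alpha-KG for 80 min at room temperature; remaining NADPH was read by diaphorase/resazurin fluorescence.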
VDR inh – Inhibitors of the vitamin D receptor (VDR): qHTS; Vitamin D3 receptor (Homo sapiens), P11473; VDR-SRC2-3 peptide fluorescence polarization, 2 h; Potency, µM, inactives show max response, negative = inhibition, actives largely listed as inhibitors; actives 0.93% (n = 400,000); AID 504847, 2011
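Two reagent solutions held at 4 deg C in the dark were dispensed, compounds pinned at 23 nl, and the mixture incubated 2 h at room temperature. Read-out: fluorescence polarization of VDR–SRC2-3 peptide binding.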
Sfp inh – qHTS Assay for Inhibitors of Bacillus subtilis Sfp phosphopantetheinyl transferase (PPTase). 4'-phosphopantetheinyl transferase ffp (Bacillus subtilis), Q9F4F7. Biochemical Sfp PPTase activity, qHTS. Potency, µM, for inactives: largest response in the series, negative = inhibition, actives largely listed as inhibitors. actives 3.5% (n = 310,000). AID 1490, 2009;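 note: the enzyme is Sfp with the accession as filed and its product quenches rhodamine fluorescence; 0% = enzyme reaction without inhibitor and -100% = no enzyme wells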
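With Hepes-Na pH 7.6 buffer containing 10 mM MgCl2, Sfp (15 nM) modified BHQ-2-YbbR (12.5 uM) using rhodamine-CoA (5 uM). Two reads 30 minutes apart at 525/598 nm yielded each well's rate.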
TrxR1 inh – qHTS Assay for Inhibitors of Mammalian Selenoprotein Thioredoxin Reductase 1 (TrxR1): qHTS. Potency, µM (doses to about 114 µM), for inactives: at the top dose activity change, negative = inhibition, most hits filed as inhibitors. recombinant rTrxR1, NADPH fluorescence consumption, selenite substrate. actives 1% (n = 390,000); note: nearly all actives have a fitted effect of over 65% in size
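Rat TrxR1 (90 nM in the dispensed reagent) was pre-reduced with 400 uM NADPH for 5 min at room temperature, then incubated with compound for 15 min. After 400 uM selenite was added, NADPH fluorescence (Ex 340/Em 450 nm) was followed for 8 min.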
TrxR1 substrate – qHTS Assay for Substrates of Mammalian Selenoprotein Thioredoxin Reductase 1 (TrxR1): qHTS; Potency, µM (doses to about 114 µM), without a hit: top-dose activity change, negative = substrate turnover; purified TrxR1 substrate turnover, NADPH consumption readout; Thioredoxin reductase 1, cytoplasmic (Rattus norvegicus), O89049; AID 588456, 2011; actives 0.01% (n = 390,000); note: nearly all actives have a fitted effect of over 50% in size
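Rat TrxR1, dispensed at 90 nM, was prereduced with 400 uM NADPH (final) for 5 min at ~22 deg C, then incubated with compound 15 min before 400 uM selenite. A first-read NADPH fluorescence drop versus no-compound background flagged substrates.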
* = called active by the depositor; ? = inconclusive; / = not tested or not shown; [ ] = dose if it differs, or a comment. Rows were chosen to be rich in hits. Some 5.2% of all compounds tested hit in one or more screens of this group. Calls come from the whole dose curve; as a rule, active = well fitted curve in the direction sought with a large enough effect; inconclusive = small, poorly fitted or top-dose-only effect, or another doubt; inactive = no such curve, though single readings can be large; an effect the other way counts as inactive or inconclusive. Unless noted, % is set by controls: 0 for no effect and ±100 for the full control effect; potency is the fitted concentration of half-maximal effect.

SMILES	PLK1 PBD block	IDH1 R132H inh	VDR inh	Sfp inh	TrxR1 inh	TrxR1 substrate
O=C(CNC(=O)c1ccc(Br)o1)NCc1cccc(Cl)c1	-1.2%	-8.4%	-8.4%	89.1µM*	12.9%	5.0%
CCOC(=O)CSc1nnc(-c2ccc(S(=O)(=O)N3CCOCC3)cc2)n1-c1ccccc1	?	1.9%	8.0%	-2.2%	-5.0%	6.9%
CCc1c(C(C)S(=O)(=O)c2ccc(C)cc2)[nH]c(=O)n1-c1ccc(OC(F)(F)F)cc1 (stereo not drawn)	26.7µM*	3.2%	-16.7%	0.3%	?	5.7%[57.1 µM]
CSc1nc(Oc2ccc(F)cc2F)cc(C(F)(F)F)n1	-4.2%	5.8%	13.7%	9.5%	-3.3%[57.1 µM]	3.8%[57.1 µM]
CNC(=O)c1cc(Cl)c(OC)c(OC)c1	26.7µM*	0.6%	-31.7%	44.7µM*	-17.2%	-10.7%
CN1CCN(Cc2coc3c(Cl)cc(Cl)cc3c2=O)CC1	-16.5%	2.7%	-15.6%	50.1µM*	-17.7%	0.6%
CCN1C(=O)C(NC(C)=O)c2cc(Br)ccc21 (stereo not drawn)	-6.0%	0.7%	7.2%	0.9%	9.9%[57.1 µM]	5.6%[57.1 µM]
O=C(CCc1ccccc1)Nc1nc2c(F)cc(F)cc2s1	-2.7%	1.4%	-12.5%	35.5µM*	-5.6%	-0.7%
CC(C)C(C(=O)NCc1ccccc1)N1CCN(C(=O)C2CCCO2)CC1 (stereo not drawn)	-6.3%	/	/	/	/	/
NNC(=O)c1ccncc1	-0.2%	0.0%	4.7%	?	2.9%	1.2%
CC1=NN(c2ccccc2)C(=O)/C1=C\c1ccc(Oc2ccc([N+](=O)[O-])cc2[N+](=O)[O-])cc1	1.89µM*	-3.3%	?	-6.3%	3.98µM*	1.0%[57.1 µM]
CCCOc1ccc(C2C(C(=O)c3ccc(C)o3)=C(O)C(=O)N2CCN2CCOCC2)cc1OC (stereo not drawn)	-13.0%	4.3%	4.8%	-22.2%	50.1µM*	-6.1%
COc1cc(OC)cc(C(=O)N/N=C2/SCC(=O)N2Cc2ccco2)c1	6.4%	7.6%	7.7%	6.2%	1.7%[57.1 µM]	8.2%[57.1 µM]
CCC1(C)Cc2c(C#N)c(N)sc(=S)c2CO1 (stereo not drawn)	-20.5%	-3.4%	3.2%	12.6µM*	?	-12.7%
O=C(O)c1ccc(-n2cccn2)c([N+](=O)[O-])c1	-6.0%	1.0%	2.3%	24.8%	56.2µM*	-13.4%
O=C(c1ccccc1)C(I)(I)N1CCOCC1	/	/	/	/	-9.1%	11.9%[0.0914 µM]
CCN(c1ccccc1)S(=O)(=O)c1ccc(NC(=S)NC(=O)c2cccs2)cc1	-12.3%	1.8%	9.1%	?	?	-14.8%
CSc1nc(N2CCN(CCO)CC2)c2sc3nc(-c4ccco4)c4c(c3c2n1)CCC4	/	/	/	-16.9%	/	/
CC/C=C\C/C=C\C/C=C\CCCCCCCCCCCC(=O)O	/	/	50.1µM*	14.9%	/	/
CN(C)c1ccc(CC2C(=O)Nc3ccccc32)cc1 (stereo not drawn)	-8.6%	9.8%	-13.1%	44.7µM*	3.8%[57.1 µM]	1.7%
CN1CCN(Cc2c(O)ccc3cc(Br)ccc23)CC1	23.8µM*	-8.5%	?	-7.0%	35.5µM*	-4.9%
COc1ccc(NC(=O)c2ccc3c(c2)NC(=O)CS3)cc1	9.7%	-6.3%	-4.6%	/	-3.8%	0.0%
CCC(=O)Nc1c2c(nn1-c1ccc(C)cc1C)CSC2	-8.4%	3.3%	10.3%	?	21.7%[57.1 µM]	13.9%[57.1 µM]
COc1ccc(Cn2ccnc2SCC(=O)Nc2nnc(C)s2)cc1	-7.2%	-8.3%	13.6%	-1.7%	11.3%	-3.1%
Cc1c(C(=O)OCc2ccccc2)[nH]c2c1C(=O)CC(c1ccco1)C2 (stereo not drawn)	?	-17.8%	-27.5%	39.8µM*	17.7%[57.1 µM]	6.5%[57.1 µM]
SMILES	PLK1 PBD block	IDH1 R132H inh	VDR inh	Sfp inh	TrxR1 inh	TrxR1 substrate
O=C(NC(Sc1ccc(Cl)cc1)C(=O)O)c1ccccc1 (stereo not drawn)	13.4µM*	-8.1%	/	/	/	/
CC(=O)c1ccc(/C=C/c2nc3ccccc3n2C)o1	-19.2%	3.8%	0.9%	50.1µM*	?	128.5%
CCN(C(=O)Cn1c(=O)oc2ccccc21)c1cccc(C(F)(F)F)c1	-2.7%	1.1%	5.3%	15.7%	-10.7%	-4.2%
O=C(CSc1ncnc2c1nnn2Cc1ccccc1)NC1CCCC1	-29.5%	-5.3%	-2.9%	-1.1%	24.9%[57.1 µM]	6.3%[57.1 µM]
COc1ccc(CN2C(=O)c3ccccc3C2C(=O)NC2CCCC2)c(OC)c1 (stereo not drawn)	-4.1%	1.1%	-8.3%	-7.7%	9.0%	-8.5%
CCn1cc(C2CC(=O)NC2=O)c2ccccc21 (stereo not drawn)	-10.5%	10.0%	-11.0%	3.4%	22.0%	1.8%
CCc1cccc(NC(=O)C2CCC(CNS(=O)(=O)c3ccc(Br)s3)CC2)c1 (stereo not drawn)	/	-3.0%	-8.1%	/	-5.9%	-4.2%
CC(=O)Nc1ccc(/C=C/C(=O)c2ccc(-n3nncc3-c3ccccc3)cc2)cc1	/	/	?	/	-2.2%	-6.4%
CCCn1c(SCC(=O)C(C)(C)C)nc2ccccc21	-1.8%	1.2%	-4.1%	56.2µM*	-17.3%	-6.7%
CCOc1ccc(NC(=O)c2sc3nc(N4CCOCC4)c4c(c3c2N)CCCC4)cc1	29.9µM*	-10.6%	-27.2%	-4.4%	57.9%	60.4%
O=S(=O)(Nc1ccc(Cl)cc1)c1ccc(N2CCOCC2)c(NC(=S)NCCN2CCOCC2)c1	1.68µM*	0.7%	?	3.98µM*	9.5%[57.1 µM]	7.6%[57.1 µM]
Cc1cc(Cn2nnnc2-c2ccncc2)cc(C)c1O	37.7µM*	-6.6%	4.4%	10.9%	?	0.8%
CCOC(=O)c1c(NC(=O)c2ccc(S(=O)(=O)N(CCOC)CCOC)cc2)sc2c1CC(C)(C)NC2(C)C	/	15.6%	4.0%	/	-28.5%[57.1 µM]	-17.2%[57.1 µM]
CC(=O)c1cc(C#N)c(SCc2ccc(F)cc2)nc1C	-18.8%	9.9%	9.0%	8.1%	10.2%[57.1 µM]	5.9%
CCOC(=O)c1sc2nc3n(c(=O)c2c1C)CCC(C)CC3 (stereo not drawn)	29.9µM*	1.6%	-16.7%	22.4µM*	-0.4%	7.6%

Compound activity: PubChem, National Center for Advancing Translational Sciences (NCATS)
